# Out of some 5,500 compounds screened, about 2,000 (36%) were called active. About 18% were inconclusive and are not listed. Some of the results follow. A number with no mark means an inactive call. Cut-off read from the data, not from the text of the source: active = normalized growth mostly below about 0.91 (no sharp cut-off); inconclusive = no clear call, values can overlap the other calls; inactive = mostly above about 0.92.
# Assay: chemical genetic growth profiling, strain panel (AID 1159580);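 note: tested at 20 µM; growth read once vehicle control cultures reached saturation at 30 °C; 1 = growth at the plate median or of vehicle wells; lower values mean less growth of the strain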
# Conditions: S. cerevisiae deletion strains, growth OD
# [1] = locus YAL040C, strain CLN3, hits give low values
# [2] = locus YCL061C, strain MRC1 (second series), hits give low values
# [3] = locus YDR150W, strain NUM1, hits give low values
# [4] = locus YDR363W, strain ESC2, hits give low values
# [5] = locus YER002W, strain NOP16, hits give low values
# [6] = locus YJR075W, strain HOC1, hits give low values
# [7] = locus YMR263W, strain SAP30, hits give low values
# [8] = locus YMR307W, strain GAS1, hits give low values
# [9] = locus YNL153C, strain GIM3, hits give low values
# [10] = locus YNL175C, strain NOP13, hits give low values
# [11] = locus YNL197C, strain WHI3, hits give low values
# [12] = locus YNL224C, strain SQS1, hits give low values
# [13] = locus YOR083W, strain WHI5 (second series), hits give low values
# [14] = locus YAL013W, strain DEP1, hits give low values
# [15] = locus YNL322C, strain KRE1, hits give low values
# [16] = locus YPL241C, strain CIN2, hits give low values
# [17] = locus YBR229C, strain ROT2, hits give low values
# [18] = locus YDL101C, strain DUN1, hits give low values
# [19] = locus YDL134C, strain PPH21, hits give low values
# [20] = locus YEL061C, strain CIN8, hits give low values
# [21] = locus YGR078C, strain PAC10, hits give low values
# [22] = locus YHR030C, strain SLT2, hits give low values
# [23] = locus YHR087W, strain rtc3, hits give low values
# [24] = locus YJR043C, strain POL32, hits give low values
# [25] = locus YLR039C, strain RIC1, hits give low values
# [26] = locus YLR058C, strain SHM2 (second series), hits give low values
# [27] = locus YLR085C, strain ARP6, hits give low values
# [28] = locus YLR262C, strain YPT6, hits give low values
# [29] = locus YML094W, strain GIM5, hits give low values
# [30] = locus YMR219W, strain ESC1, hits give low values
# [31] = locus YNL298W, strain CLA4 (second series), hits give low values
# [32] = locus YNR030W, strain Alg12, hits give low values
# [33] = locus YOL006C, strain TOP1, hits give low values
# [34] = locus YPL055C, strain LGE1, hits give low values
# [35] = locus YPR135W, strain CTF4, hits give low values
smiles,measurement,setting,value
O=c1oc(Cl)c(Cl)c2ccccc12,normalized growth,[1],1.03
same,normalized growth,[2],1
same,normalized growth,[3],0.991
same,normalized growth,[4],1
same,normalized growth,[5],1.02
same,normalized growth,"locus YGR229C, strain SMI1, hits give low values",0.968
same,normalized growth,[6],0.998
same,normalized growth,[7],1
same,normalized growth,[8],1
same,normalized growth,[9],0.798 (active)
same,normalized growth,[10],1.01
same,normalized growth,[11],1.02
same,normalized growth,[12],0.923
same,normalized growth,[13],0.915
NC(=S)c1ccc[n+]([C@@H]2O[C@@H](COP(=O)([O-])OP(=O)(O)OC[C@H]3O[C@@H](n4cnc5c(N)ncnc54)C(OP(=O)(O)O)[C@H]3O)C(O)C2O)c1 (stereo partly drawn),normalized growth,[14],1.02
same,normalized growth,[1],1.03
same,normalized growth,[2],1.01
same,normalized growth,[4],1
same,normalized growth,[5],0.999
same,normalized growth,[7],0.995
same,normalized growth,[8],1
same,normalized growth,[10],1
same,normalized growth,[11],1.03
same,normalized growth,[12],1
same,normalized growth,[15],1.02
same,normalized growth,[13],0.998
same,normalized growth,[16],1.01
Cc1ccc(S(=O)(=O)Oc2ccc(CC#N)cc2)cc1,normalized growth,[14],0.998
same,normalized growth,[17],0.963
same,normalized growth,[18],1.02
same,normalized growth,[19],0.978
same,normalized growth,[3],0.995
same,normalized growth,[20],0.976
same,normalized growth,[21],1.01
same,normalized growth,[22],0.974
same,normalized growth,[23],0.953
same,normalized growth,[24],1.01
same,normalized growth,[6],0.993
same,normalized growth,"locus YKL190W, strain CNB1, hits give low values",0.945
same,normalized growth,[25],0.865
same,normalized growth,[26],0.977
same,normalized growth,[27],0.929
same,normalized growth,[28],0.845
same,normalized growth,[29],0.956
same,normalized growth,[30],0.989
same,normalized growth,[7],0.995
same,normalized growth,"locus YNL128W, strain TEP1, hits give low values",0.995
same,normalized growth,[9],1.01
same,normalized growth,[31],0.977
same,normalized growth,[15],0.978
same,normalized growth,[32],0.969
same,normalized growth,[33],0.971
same,normalized growth,[34],0.958
same,normalized growth,[16],0.979
same,normalized growth,[35],0.863
Cc1ccc(S(=O)(=O)Oc2cc(=O)n(C)c3ccccc23)cc1,normalized growth,[14],0.95
same,normalized growth,[17],0.967
same,normalized growth,[18],0.967
same,normalized growth,[19],0.945
same,normalized growth,[3],0.918
same,normalized growth,[20],0.972
same,normalized growth,[21],0.955
same,normalized growth,[22],0.791
same,normalized growth,[23],0.961
same,normalized growth,"locus YJL187C, strain SWE1, hits give low values",0.861 (active)
same,normalized growth,[24],0.961
same,normalized growth,[6],0.96
same,normalized growth,[25],0.971
same,normalized growth,[26],0.952
same,normalized growth,[27],0.838
same,normalized growth,[28],0.918
same,normalized growth,[29],0.952
same,normalized growth,[30],0.963
same,normalized growth,[7],0.903
same,normalized growth,[8],0.622 (active)
same,normalized growth,[9],0.954
same,normalized growth,[31],0.916
same,normalized growth,[15],0.977
same,normalized growth,[32],0.909
same,normalized growth,[33],0.808
same,normalized growth,[34],0.898
same,normalized growth,[16],0.873
same,normalized growth,[35],0.666
